Measured values from PubChem BioAssay (EPA / NIEHS).
Calls of active or inactive are those of the source. How the source made its calls: active means hit-call score of the fitted dose curve at least 0.9, where 1 is the maximum; inactive means score below 0.9.

Test: Tanguay_ZF_120hpf_DP24: Oregon State University Tanguay Lab 24 Hour Post-fertilization zebrafish Assay for Delayed Development (AID 2284390)
Procedure: Tanguay_ZF_120hpf is a whole embryo, multiplexed endpoint assay using zebrafish larvae exposed for 120 hours post fertilization on a 96-well plate.Tanguay_ZF_120hpf_DP24 is […] measured or calculated from the Tanguay_ZF_120hpf assay. It is designed to make measurements of zebrafish development as detected with brightfield microscopy of developing zebrafish embryos.Data from the assay component Tanguay_ZF_120hpf_DP24 was analyzed into 1 assay endpoints. This assay endpoint, Tanguay_ZF_120hpf_DP24, was analyzed in the positive analysis fitting direction relative to DMSO as the negative control and baseline of activity. Using a type of morphology reporter, gain-of-signal activity can be used to understand changes in developmentals as they relate to the whole embryo. To generalize the intended target to other relatable targets, this assay endpoint is annotated to the zebrafish development intended target family, where the subfamily is embryonic morphogenesis.
Zebrafish husbandry: Tropical 5D wild-type adult zebrafish were housed in at an approximate density of 1000 per 100 gallon tank at the Sinnhuber Aquatic Research Laboratory, Oregon State University, Corvallis, OR. Each tank was kept at standard laboratory conditions of 28C on a 14-h light/10-h dark photoperiod in fish water consisting of reverse osmosis water supplemented with a commercially available salt (Instant Ocean). Spawning funnels were placed into the tanks the night prior, and embryos were collected and staged. To increase bioavailability, the chorion was enzymatically removed using pronase (63.6mg/ml, >/= 3.5U/mg, Sigma-Aldrich: P5147) at 4 hours post fertilization (hpf) using a custom automated dechorionator.Chemical exposures: Six hpf dechorionated embryos were placed 1 embryo per well in a 96-well plate prefilled with 90 ul of EM using automated embryo placement systems (AEPS). Ten microliters of each row of dilution plate 2 was added to 2 exposure plates. The final DMSO concentration used was 0.64% (vol/vol). Thirty-two embryos were also exposed to 5uM trimethyltin chloride (positive control). Plates were sealed to prevent evaporation and foil covered to reduce light exposure and kept in a 28C incubator. Embryos were statically exposed until 120 hpf. At 24 hpf, embryos were assessed for photomotor response using a custom photomotor response analysis tool (PRAT) and for developmental toxicity endpoints (MO24: mortality at 24 hpf, DP: developmental progression, SM: spontaneous movement, and NC: notochord distortion). At 120 hpf, locomotor activity was measured using Viewpoint Zebralab and assessed for 13 endpoints. Zebrafish acquisition and analysis program (ZAAP), a custom program designed to inventory, acquire, and manage zebrafish data, was used to collect developmental endpoints as either present or absent (i.e., binary responses were recorded). If mortality occurred for an embryo (at either 24 or 120 hpf), the non-mortality endpoints were not measured.

Structure (SMILES)	outcome	AC50
CC(O)C(F)(F)C(F)(F)F (centres undefined)	inactive	
O=C(O)C(F)(F)OC(F)(F)C(F)(F)OC(F)(F)F	inactive	
C=CC(=O)OCC(F)(F)C(F)F		45.3 µM (active)
FC(F)(F)C(F)(C(F)(F)F)C(F)(F)C(F)(F)CC1CO1 (centres undefined)	inactive	
O=C(O)C(F)(F)C(F)(F)C(=O)O	inactive	
O=S(=O)(F)C(F)(F)C(F)(F)C(F)(F)C(F)(F)C(F)(F)C(F)(F)C(F)(F)C(F)(F)F	inactive	
OCC(F)(F)OC(F)(F)C(F)(F)OC(F)(F)C(F)(F)OC(F)(F)CO		33.3 µM (active)
O=C(O)C(F)(F)OC(F)(F)C(F)(F)OC(F)(F)C(=O)O	inactive	
OCC(F)(F)OC(F)(F)C(F)(F)OC(F)(F)CO	inactive	
OCC(F)(F)OC(F)(F)C(F)(F)OC(F)(F)C(F)(F)OC(F)(F)F	inactive	
COC(=O)C(F)(F)C(F)(F)OC(F)(C(F)(F)F)C(F)(F)OC(F)=C(F)F (centres undefined)	inactive	
NC(=O)C(F)(F)C(F)(F)F	inactive	
O=C(O)C=CC(F)(C(F)(F)F)C(F)(F)F	inactive	
O=C(O)C(F)(OC(F)(F)C(F)(F)C(F)(F)F)C(F)(F)F (centres undefined)	inactive	
